# In the supplement of paper PMC8728848:
# The sample as a whole holds a higher share of the strongest signals than the screen did.
# B1: GS7807Q-bfa-507-19-507 (Bacteroides fragilis) (protein)
# chain: ASCNKFDDLNTNPDAATKVTAPMLATKLILNITQQGSAKNFVYHSMLSKQIAWSENASDEQYNLFGRTDFDGYTILTNCQKMVDAANEGDKDSYAALAKFMKAYKLFYKSLEVGDIPYSDALKGEEGVQKPKYDTQKEVMRQVLEDLEEAYTLFSSGSDFDGDPIFGGDTENWKKTVVAFELKVLTHLCKKDTDADLKVKERFARLVSSGSLMTSNADNFQLVYSNKAGQLYPFYYTQNKHSDYLMMSSVIIDNLKKFNDYRMFYYASPAKAQTDKGIKDSEWDAYLSIDPSDSYSNISVLYGKGEFCLANLRYTRVPEGEPLMRLSYAEQNFILAEGAVRGWISEDASTYYKKGIEASMNFIADNTPDKEEYTHGRTITQEYIQEYLAQPVIQLSGDKEKDLEMILLQRYLASFLQHPYDAYYDYRRTGYPVLPINPSTNLNTEKNKIPTRWMYPEAEFSYNPDNANEAVQRQYNGSDDVNKLMWILQ
# Legend:
# Assay in all cases: glycan array binding signal (z-score within array); higher = stronger binding
# Conditions in all cases: glycan notation: IUPAC condensed, linker removed
# Fuc(a1-2)Gal(b1-3)GalNAc = biological target: Fuc(a1-2)Gal(b1-3)GalNAc
# Outline: (§1)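 Arrays were curated from the Consortium for Functional Glycomics database, 3228 in total, and kept only where the protein sequence was available. Binding is expressed as a within-array Z-score. This score was averaged across arrays of the same protein sequence at different concentrations or buffers and across linkers, and negative values can be read as non-binding.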
# [1] = biological target: Fuc(a1-2)Gal(b1-3)GalNAc(a1-3)[Fuc(a1-2)]Gal(b1-4)Glc
# Outline: as §1
# [2] = biological target: Fuc(a1-2)Gal(b1-4)GlcNAc(b1-2)Man(a1-3)[Fuc(a1-2)Gal(b1-4)GlcNAc(b1-2)Man(a1-6)]Man(b1-4)GlcNAc(b1-4)GlcNAc
# Outline: as §1
# [3] = biological target: Fuc(a1-2)Gal(b1-4)GlcNAc(b1-3)[Fuc(a1-3)[Gal(b1-4)]GlcNAc(b1-6)]Gal(b1-4)Glc
# Outline: as §1
# [4] = biological target: Fuc(a1-2)Gal(b1-4)GlcNAc(b1-6)GalNAc
# Outline: as §1
# [5] = biological target: Fuc(a1-2)Gal(b1-4)[Fuc(a1-3)]GlcNAc(b1-3)GalNAc
# Outline: as §1
# [6] = biological target: Fuc(a1-2)Gal3S(b1-4)GlcNAc
# Outline: as §1
# [7] = biological target: Fuc(a1-2)[Gal(a1-3)]Gal(b1-4)GlcNAc(b1-2)Man
# Outline: as §1
# [8] = biological target: Fuc(a1-2)[Gal(a1-3)]Gal(b1-4)[Fuc(a1-3)]Glc
# Outline: as §1
# [9] = biological target: Fuc(a1-2)[GalNAc(a1-3)]Gal(b1-3)GlcNAc(b1-6)GalNAc
# Outline: as §1
# [10] = biological target: Fuc(a1-2)[GalNAc(a1-3)]Gal(b1-4)GlcNAc(b1-2)Man(a1-3)[Fuc(a1-2)[GalNAc(a1-3)]Gal(b1-4)GlcNAc(b1-2)Man(a1-6)]Man(b1-4)GlcNAc(b1-4)[Fuc(a1-6)]GlcNAc
# Outline: as §1
# [11] = biological target: Fuc(a1-3)[Gal(b1-4)]GlcNAc(b1-2)Man(a1-3)[Fuc(a1-3)[Gal(b1-4)]GlcNAc(b1-2)Man(a1-6)]Man(b1-4)GlcNAc(b1-4)[Fuc(a1-6)]GlcNAc
# Outline: as §1
# [12] = biological target: Fuc(a1-3)[Gal(b1-4)]GlcNAc6S
# Outline: as §1
# [13] = biological target: Gal(a1-3)Gal(b1-4)GlcNAc(b1-2)Man(a1-3)[Gal(a1-3)Gal(b1-4)GlcNAc(b1-2)Man(a1-6)]Man(b1-4)GlcNAc(b1-4)GlcNAc
# Outline: as §1
# [14] = biological target: Gal(a1-3)Gal(b1-4)[Fuc(a1-3)]GlcNAc
# Outline: as §1
# Gal(a1-3)GalNAc = biological target: Gal(a1-3)GalNAc
# Outline: as §1
# [15] = biological target: Gal(a1-3)[Gal(a1-4)]Gal(b1-4)GlcNAc
# Outline: as §1
# [16] = biological target: Gal(a1-4)Gal(b1-4)GlcNAc(b1-3)Gal(b1-4)Glc
# Outline: as §1
# Gal(b1-3)GalNAc(b1-3)Gal = biological target: Gal(b1-3)GalNAc(b1-3)Gal
# Outline: as §1
# Gal(b1-3)GlcNAc(b1-2)Man = biological target: Gal(b1-3)GlcNAc(b1-2)Man
# Outline: as §1
# [17] = biological target: Gal(b1-3)GlcNAc(b1-2)[Gal(b1-3)GlcNAc(b1-6)]Man(a1-6)[Gal(b1-3)GlcNAc(b1-2)Man(a1-3)]Man(b1-4)GlcNAc(b1-4)GlcNAc
# Outline: as §1
# [18] = biological target: Gal(b1-3)GlcNAc(b1-3)Gal(b1-4)GlcNAc(b1-3)Gal(b1-4)GlcNAc(b1-2)[Gal(b1-3)GlcNAc(b1-3)Gal(b1-4)GlcNAc(b1-3)Gal(b1-4)GlcNAc(b1-6)]Man(a1-6)[Gal(b1-3)GlcNAc(b1-3)Gal(b1-4)GlcNAc(b1-3)Gal(b1-4)GlcNAc(b1-2)Man(a1-3)]Man(b1-4)GlcNAc(b1-4)[Fuc(a1-6)]GlcNAc
# Outline: as §1
# [19] = biological target: Gal(b1-3)GlcNAc(b1-3)Gal(b1-4)GlcNAc(b1-6)[Gal(b1-3)GlcNAc(b1-3)]Gal(b1-4)Glc
# Outline: as §1
# [20] = biological target: Gal(b1-3)[Fuc(a1-4)]GlcNAc(b1-2)Man(a1-3)[Gal(b1-3)[Fuc(a1-4)]GlcNAc(b1-2)Man(a1-6)]Man(b1-4)GlcNAc(b1-4)[Fuc(a1-6)]GlcNAc
# Outline: as §1
# [21] = biological target: Gal(b1-4)GalNAc(b1-3)[Fuc(a1-2)]Gal(b1-4)GlcNAc
# Outline: as §1
# Gal(b1-4)GlcNAc(b1-2)Man = biological target: Gal(b1-4)GlcNAc(b1-2)Man
# Outline: as §1
# [22] = biological target: Gal(b1-4)GlcNAc(b1-2)Man(a1-6)Man(b1-4)GlcNAc(b1-4)GlcNAc
# Outline: as §1
# [23] = biological target: Gal(b1-4)GlcNAc(b1-2)[Gal(b1-4)GlcNAc(b1-6)]Man(a1-6)[GlcNAc(b1-4)][Gal(b1-4)GlcNAc(b1-2)[Gal(b1-4)GlcNAc(b1-4)]Man(a1-3)]Man(b1-4)GlcNAc(b1-4)[Fuc(a1-6)]GlcNAc
# Outline: as §1
# [24] = biological target: Gal(b1-4)GlcNAc(b1-3)Gal(b1-4)GlcNAc(b1-2)Man(a1-3)[Gal(b1-4)GlcNAc(b1-3)Gal(b1-4)GlcNAc(b1-2)Man(a1-6)]Man(b1-4)GlcNAc(b1-4)GlcNAc
# Outline: as §1
# [25] = biological target: Gal(b1-4)GlcNAc(b1-3)Gal(b1-4)GlcNAc(b1-3)Gal(b1-4)GlcNAc
# Outline: as §1
binder,measurement,setting,value
B1,glycan array binding signal (z-score),Fuc(a1-2)Gal(b1-3)GalNAc,-1.06
same,glycan array binding signal (z-score),[1],-0.063
same,glycan array binding signal (z-score),[2],6.11
same,glycan array binding signal (z-score),[3],0.636
same,glycan array binding signal (z-score),[4],4.43
same,glycan array binding signal (z-score),[5],1.5
same,glycan array binding signal (z-score),[6],-0.3
same,glycan array binding signal (z-score),[7],-0.226
same,glycan array binding signal (z-score),[8],1.42
same,glycan array binding signal (z-score),[9],-0.083
same,glycan array binding signal (z-score),[10],-0.243
same,glycan array binding signal (z-score),[11],-0.03
same,glycan array binding signal (z-score),[12],-1.03
same,glycan array binding signal (z-score),[13],3.33
same,glycan array binding signal (z-score),[14],0.431
same,glycan array binding signal (z-score),Gal(a1-3)GalNAc,-0.197
same,glycan array binding signal (z-score),[15],0.361
same,glycan array binding signal (z-score),[16],-0.723
same,glycan array binding signal (z-score),Gal(b1-3)GalNAc(b1-3)Gal,0.094
same,glycan array binding signal (z-score),Gal(b1-3)GlcNAc(b1-2)Man,-0.443
same,glycan array binding signal (z-score),[17],0.94
same,glycan array binding signal (z-score),[18],3.08
same,glycan array binding signal (z-score),[19],3.63
same,glycan array binding signal (z-score),[20],3.07
same,glycan array binding signal (z-score),[21],0.8
same,glycan array binding signal (z-score),Gal(b1-4)GlcNAc(b1-2)Man,0.859
same,glycan array binding signal (z-score),[22],0.767
same,glycan array binding signal (z-score),[23],-0.993
same,glycan array binding signal (z-score),[24],3.08
same,glycan array binding signal (z-score),[25],0.693
